Source: PubChem BioAssay (NCI)
This is part of a sample that, as a whole, favours compounds with a hit. Of some 83,000 tested, about 20% had one in any assay.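 Method: cells in 96-well plates; compound added at one concentration; 48 h incubation; percent growth measured; values under 10 scored active.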 Values without a mark were called inactive. Activity calls are given as the source filed them.

tested on: KM12 colon; assay: NCI-60 one-dose screen, 48 h (100 = growth as untreated, 0 = no growth, -100 = all killed); settings: 10 µM
Experimental: Growth inhibition of the KM12 human tumor cell line is measured as a screen for anti-cancer activity. Cells are grown in 96 well plates and exposed to the test compound for 48 hours. Compounds are tested at a single concentration, which is 10^-5 M for most compounds. The reported endpoint is percent growth (GI% or GIPRCNT), where numbers from 0 - 100% represent growth inhibition, and numbers from -100% - 0 represent cell death. For example, a value of 40 represents 60% growth inhibition. A value of 0 means no net growth occurred over the course of the experiment. A value of -40 indicates 40% of cells at the beginning of the experiment died by the end of the experiment. A value of -100 means all cells are dead at the end of the experiment.
NCI-60 Human Tumor Cell Lines Screen was performed using the standard one-dose NCI protocol, which is described in more detail at https://dtp.cancer.gov/discovery_development/nci-60/default.htm.
Compounds with GIPRCNT values below 10 were considered active. Activity score was based on GIPRCNT using the following formula: […]
Score is 0 for GIPRCNT values of 100 or above, 50 for GIPRCNT values of 0, and 100 for GIPRCNT values of -100.

| SMILES | growth |
| --- | --- |
| CCCCC/C=N/Nc1nc(C)cc(=O)[nH]1 | 106% |
| O=C(N/N=C\c1cc(Br)cc(Br)c1O)N/N=C/c1cc(Br)cc(Br)c1O | 66.7% |
| Nc1nc(OCc2ccccc2)c2[nH]cnc2n1 | 112% |
| CCOc1ccccc1/C=N/Nc1nc2ccccc2o1 | 86.4% |
| CC1(c2ccccc2)NC(=O)NC1=O (stereo not given) | 112% |
| O=[N+]([O-])c1ccc(Cl)c(S(=O)(=O)O)c1 | 105% |
| CC(=O)c1ccc2c(ccc3ccccc32)c1 | 106% |
| COC(=O)c1ccc(C(C)C)cc1 | 103% |
| O=C1Cc2cc(O)ccc2O1 | 112% |
| O=P(O)(O)OCC(O)CO (stereo not given) | 105% |
| C=CCNC(=O)c1ccc(OC)cc1 | 122% |
| NC(C(=O)O)c1ccc([N+](=O)[O-])cc1 (stereo not given) | 99.4% |
| CC1C(=O)c2ccccc2CC1C(=O)O (stereo not given) | 123% |
| CCOC(=O)c1cc2cccc(OC)c2oc1=O | 113% |
| COc1ccc2c(NCCCCCCCCNc3c4ccccc4nc4cc(OC)ccc34)c3ccccc3nc2c1 | -100% (active) |
| COc1ccc(/C(C#N)=C2C=C/C(=N/O)c3ccccc3\2)cc1 | 3.23% (active) |
| Cc1cc(O)ccc1O | 105% |
| CSc1[nH]c(=O)ncc1F | 104% |
| Cc1ccc(C(=O)c2ccccc2)c(C)c1 | 107% |
| COc1ccccc1NC(=O)C1=C(C)NC(C)=C(C(=O)Nc2ccccc2OC)C1c1cccc([N+](=O)[O-])c1 | 67.3% |

| SMILES | growth |
| --- | --- |
| C[N+](C)=c1ccc2nc3c(cc(Nc4ccccc4)c4ccccc43)oc-2c1 | 62.5% |
| CCC(C)(O)c1ccc(C)cc1 (stereo not given) | 100% |
| O=[N+]([O-])c1ccc(N=Nc2ccc(O)c3ccccc23)cc1 | 33.1% |
| N#Cc1ccc(OC(=O)Nc2ccc(Cl)c(Cl)c2)cc1 | 42.9% |
| COc1cc(C(N)=O)cc(OC)c1OC | 107% |
| COC(=O)c1ccc(NC(=O)CCl)cc1 | 83.6% |
| N#Cc1c(N)sc(=S)c2c1CCCC2 | 110% |
| Nc1nc(N)c2cc(S(=O)(=O)c3cccc(C(F)(F)F)c3)ccc2n1 | 53.1% |
| O=C(O)C(O)c1ccccc1 (stereo not given) | 99.3% |
| O=[N+]([O-])c1ccc(N=Nc2ccccc2)cc1 | 96.2% |
| CCOC(=O)c1cc(/C=C/c2ccc(Cl)cc2Cl)on1 | -29.7% (active) |
| CCOc1ccc(I)cc1 | 95.2% |
| O=C(O)c1cc([N+](=O)[O-])ccc1Cl | 95% |
| COC(=O)/C=C/C(=O)NC(N)=O | 102% |
| O=C(NCO)c1ccccc1 | 102% |
| COc1cccc(O)c1O | 52.6% |
| Oc1ccc(Cc2ccccc2)c2cccnc12 | 24.8% |
| CCNc1nc2c(cnn2C)c(=O)[nH]1 | 108% |
| O=C(c1ccc(Cl)cc1)c1ccccc1Cl | 119% |
| COc1ccccc1NC(=O)c1cc2cc(Br)ccc2cc1O | 9.92% (active) |
